Measurements from PubChem BioAssay (Tox21).
Values without a mark were called inactive. Calls come from the whole dose curve; as a rule, active = well fitted activation curve with a large enough effect in the repeat runs; inconclusive = weak or mixed curves; inactive = flat fitted curve, though single readings scatter.

Assay: Caspase-3/7 induction in CHO-K1 cells by small molecules, qHTS assay (AID 1346980); note: nearly all actives have a fitted effect of over 15% in size
Settings: CHO-K1 caspase-3/7 induction, Caspase-Glo luminescence, 17 h; series mostly up to 92.4 µM; caspase-3/7 activation: at the top concentration
Text: National Center for Advancing Translational Sciences [NCATS]
NIH Chemical Genomics Center [NCGC]
U.S. Environmental Protection Agency [EPA]
National Institutes of Environmental Health Sciences [NIEHS]
National Toxicology Program [NTP]
Apoptosis is a process of programmed cell death and plays a central role in the development of multicellular organisms. It is a highly regulated process and induces cell death by activating caspases, which are the members of cysteine aspartic acid-specific protease (caspase) family. Caspases involved in apoptosis are classified by their mechanism of action as initiator caspases (caspase-2, -8, -9 and -10) and executioner caspases (caspase-3, -6, and -7). Inhibition of apoptosis results in number of cancers, autoimmune diseases, inflammatory diseases and viral infection. To identify small molecule compounds that induce apoptosis, a homogeneous, luminescent Caspase-Glo 3/7 assay was used. Wild type CHO-K1 cells were used to screen Tox21 libraries for identifying caspase-3/7 activity inducers.
CHO-K1 cells were dispensed at 1,500 per well in 5uL of culture medium into white solid bottom 1536-well plates (Corning Life Sciences, Corning, NY) using a Multidrop Combi (Thermo Scientific, Waltham, MA) dispenser. The assay plates were incubated at 37 C and 5% CO2 for 5hr, and then 23nL of compounds dissolved in DMSO and positive control were transferred using a Pintool station (Wako, San Diego, CA). The assay plates were incubated at 37C and 5% CO2 for 17hr. For caspase-3/7 activity read, 4uL of Caspase-Glo 3/7 reagent (Promega Corporation, Madison, WI) was added to each well of the assay plates using Flying Reagent Dispenser (FRD, Aurora Discovery, San Diego, CA) and incubated the assay plates at room temperature for 30min. The luminescence signal was quantified using a ViewLux plate reader (Perkin Elmer, Shelton, CT).
% is set by controls: 0 for no effect and ±100 for the full control effect.

SMILES	caspase-3/7 activation
O=Cc1ccc(Cl)c(Cl)c1	0.107%
Cc1cc(Cl)c(C)cc1Cl	-1.38%
CCCCOC(=O)c1ccccc1	0.274%
CCCCCCCCCCl	0.195%
OCCN(CCO)c1cccc(Cl)c1	0.54%
CCCCCCOc1ccccc1C(N)=O	-2.97% [at 42.5 µM]
O=C(OCc1ccccc1)C(=O)OCc1ccccc1	-1.45%
O=C(NCCc1c[nH]c2ccccc12)c1cccnc1	-0.988% [at 42.5 µM]
CNS(=O)(=O)CCc1ccc2[nH]cc(C3CCN(C)CC3)c2c1	0.392% [at 42.5 µM]
Nc1ccc2cc(S(=O)(=O)O)cc(O)c2c1	-1.28%
O=C(OCC1(COC(=O)c2cccnc2)CCCC(COC(=O)c2cccnc2)(COC(=O)c2cccnc2)C1O)c1cccnc1	-0.62% [at 42.5 µM]
CC(C)NCC(O)COc1ccc(COCCOC(C)C)cc1 (stereo not given)	0.671% [at 42.5 µM]
OCCC(F)(F)C(F)(F)C(F)(F)C(F)(F)C(F)(F)C(F)(F)C(F)(F)C(F)(F)F	-0.789%
Cc1ccccc1OCC(O)CO (stereo not given)	0.84% [at 42.5 µM]
CCOC(=O)[C@H](CCc1ccccc1)N[C@@H](C)C(=O)N1C(=O)N(C)C[C@H]1C(=O)O	0.331% [at 42.5 µM]
CCO[Si](CCCS)(OCC)OCC	-0.231%
NNc1nnc(NN)c2ccccc12	0.0757% [at 42.5 µM]
CC(=O)OC(C)OC(=O)C(C)c1ccc(-c2ccccc2)c(F)c1 (stereo not given)	-4.89% [at 42.5 µM]
ClCCCl	0.0971%
NS(=O)(=O)c1cc2c(cc1Cl)CN(C1CCCCC1)C2=O	-1.07% [at 42.5 µM]

SMILES	caspase-3/7 activation
C[C@@H]1O[C@@H](O[C@@H]2[C@@H](O)[C@H](OCCc3ccc(O)c(O)c3)O[C@H](CO[C@@H]3O[C@H](CO)[C@@H](O)[C@H](O)[C@H]3O)[C@H]2OC(=O)/C=C/c2ccc(O)c(O)c2)[C@H](O)[C@H](O)[C@H]1O	-1.94%
COc1ccc(Br)c(C)c1	2.33%
O=C(O)c1cc(Br)c(O)c(Br)c1	-2.49%
O=C(c1ccc(O)cc1)c1ccc(O)c(O)c1O	-3.44%
O=C(/N=N/C(=O)OCc1ccccc1)OCc1ccccc1	-0.936%
CC(=O)NCc1c(I)c(NC(C)=O)c(I)c(C(=O)O)c1I	0.0869% [at 42.5 µM]
O=C(O)Cc1cn(-c2ccccc2)nc1-c1ccc(Cl)cc1	-0.789% [at 42.5 µM]
CCCCCCCCCCCCCC	0.671%
CC(N)C(=O)OC(C)(C)Cc1ccc(Cl)cc1 (stereo not given)	0.354% [at 42.5 µM]
NCCN1CCOCC1	0.177%
O=C(NCCN1CCOCC1)c1ccc(Cl)cc1	0.123% [at 42.5 µM]
CCOC(=O)CC(=O)c1ccccc1	-0.125%
CN(C)C(=O)CNC(=O)Cc1ccccc1	1.08% [at 42.5 µM]
COC(=O)CCCCCCCC(=O)OC	-0.947%
NC(CO)C(=O)NNCc1ccc(O)c(O)c1O (stereo not given)	0.402% [at 42.5 µM]
CC1=CCC(C(C)C)=CC1	-0.266%
O=C(O)CCSSCCC(=O)O	0.277%
O=C1CC(c2ccc(Cl)cc2)CC(=O)N1	0.15% [at 42.5 µM]
COc1cc2c(cc1OC)C(=O)CC2	0.0307% [at 42.5 µM]
CCOC(=O)c1ccc(OC(=O)CCCCCN=C(N)N)cc1	-1.54% [at 42.5 µM]
